In PubChem BioAssay (NCI):
Compounds without any hit were thinned out: in the full panel of roughly 79,000, 15% have a hit. Calls of active or inactive are those of the source. Rule as the data show it: active = growth inhibition above about 70%; inactive = the rest.

How the values were obtained:
[1] = NCI Yeast Anticancer Drug Screen. Data for the rad50 strain (AID 155);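 also: 0% = growth of vehicle-only cultures of the same strain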; conditions: S. cerevisiae rad50 strain growth inhibition; at 50.0 µM; active compounds read high
In short: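 Genetically altered yeast (DNA repair pathway); compound treatment; growth inhibition vs vehicle ctrl.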

[2] = NCI Yeast Anticancer Drug Screen. Data for the mec2-1 strain (AID 157); conditions: S. cerevisiae mec2-1 strain, at 50.0 µM, active compounds read high
In short: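 Each compound was tested on mec2-1 yeast, a strain altered in DNA damage repair or cell cycle control. Growth inhibition is reported relative to vehicle.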

[3] = NCI Yeast Anticancer Drug Screen. Data for the sgs1 mgt1 strain (AID 161);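 also: 0% = growth of cultures given vehicle only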; conditions: S. cerevisiae sgs1 mgt1 strain, at 50.0 µM, active compounds read high
In short: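 Inhibition of yeast growth, normalised to vehicle-treated controls, is reported for a strain bearing genetic alterations in DNA damage repair.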

[4] = NCI Yeast Anticancer Drug Screen. Data for the cln2 rad14 strain (AID 165);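 also: 0% = growth equal to vehicle treated cultures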; conditions: S. cerevisiae cln2 rad14 strain, at 50.0 µM, active compounds read high
In short: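 Test compounds were added to cln2 rad14 yeast cultures; inhibition of growth was then determined by comparison with vehicle treatment.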

[5] = NCI Yeast Anticancer Drug Screen. Data for the bub3 strain (AID 167); conditions: S. cerevisiae bub3 mutant strain, at 50.0 µM, active compounds read high
In short: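 Yeast carrying a defined mutation is treated with each compound, and growth is compared with that of vehicle-exposed cells to give inhibition.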

[6] = NCI Yeast Anticancer Drug Screen. Data for the mlh1 rad18 strain (AID 175); conditions: S. cerevisiae mlh1 rad18 strain growth inhibition; at 50.0 µM; active compounds read high
In short: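 Inhibition values reflect reduced growth of mutant yeast versus vehicle-treated controls following compound exposure; the mutations affect DNA damage repair.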

Measured: growth inhibition

Cc1ccc(N2C(=O)CC3(CCCC3)C2=O)cc1Cl
inactive: [1] 14.6% | [2] -2% | [3] -6.05% | [4] 5.95% | [5] 5% | [6] 21.6%

CSC1=Nc2ccccc2N=C(c2ccccc2)C1
inactive: [1] 41.9% | [2] -10.8% | [3] 52% | [4] 9.05% | [5] 44.8% | [6] 23.3%

OCc1cccc(F)c1
inactive: [1] -15.4% | [2] -42.6% | [3] -31.4% | [4] 8.1% | [5] -21.4% | [6] -5.35%

Cc1cc(=O)n2c(n1)Nc1ccccc1C2
inactive: [1] 22.5% | [2] -26% | [3] 2.75% | [4] 1.65% | [5] 46.4% | [6] 6.8%

CCCCOCCOC(=O)c1ccccc1C(=O)OCCOCCCC
inactive: [1] -5.75% | [2] -42.4% | [3] -49.4% | [4] -49% | [5] -23.1% | [6] -25%

COC(=O)C1=NOC(Cc2ccccc2)C1 (configuration not stated)
inactive: [1] 10.3% | [2] 6.95% | [3] 0.15% | [4] -35.4% | [5] 6.45% | [6] -4.85%

COC(=O)NC1C(C)OC(OC2C/C=C(/C)C3C=CC4C(OC5CC(OC6CCC(OC7CC(O)C(OC8CCC(O)C(C)O8)C(C)O7)C(C)O6)C(OC(C)=O)C(C)O5)C(C)CC(C)C4C3(C)/C(O)=C3/C(=O)OC4(CC(C=O)=CC(O)C4/C=C\2C)C3=O)CC1(C)[N+](=O)[O-] (configuration not stated)
inactive: [1] 21.1% | [2] 20.9% | [3] 22.2% | [4] 25.6% | [5] 22.9% | [6] -38%

CC(=O)c1c(O)cccc1O
inactive: [1] -11.8% | [2] -13.8% | [3] -1.75% | [4] 8.7% | [5] 8.7% | [6] -3.75%

C/C=C/C(=O)OCCCCCCCCCCCC
inactive: [1] -41.1% | [2] -39% | [3] -18.8% | [4] -16.8% | [5] -15.6% | [6] -39.8%

C[C@]12CCC(=O)C=C1CC[C@@H]1C2CC[C@]2(C)Nc3[nH]ncc3CC12 (some centres not stated)
inactive: [1] -22.2% | [2] 9.6% | [3] 37.4% | [4] 33.6% | [5] 11.8% | [6] 27.1%

Cn1nc2ccc3nccc(NCCNCCO)c3c2n1
inactive: [1] -3.65% | [2] -8.8% | [3] -4.65% | [4] 7.4% | [5] -4.8% | [6] -9.65%

Nc1nc2c([nH]c(=O)n2C2OC(CO)C(O)C2O)c(=O)n1N (configuration not stated)
inactive: [1] 16.1% | [2] 6.2% | [3] 18.8% | [4] -13% | [5] 9.95% | [6] 5.2%

CC(C)(C)c1ccc2c(c1)CNCCNCCNCc1cc(C(C)(C)C)ccc1OCC1(CO2)COc2ccc(C(C)(C)C)cc2CNCCNCCNCc2cc(C(C)(C)C)ccc2OC1
active: [1] 91% | [2] 93% | [3] 92% | [4] 91.2% | [5] 92.2% | [6] 89.8%

NC(=O)c1cnn(CCO)c1N
inactive: [1] 0.2% | [2] -3.35% | [3] 2.55% | [4] -15.6% | [5] 2.85% | [6] 12.6%

CC#CCOC(=O)c1ccccc1OC(C)=O
inactive: [1] 27.8% | [2] -1.75% | [3] 23.9% | [4] 9.7% | [5] 26.9% | [6] 19.1%

CCN(CC)C(=O)c1cc2c(cc1[N+](=O)[O-])OCO2
inactive: [1] -0.6% | [2] -15.4% | [3] 3.65% | [4] -45.8% | [5] 1.25% | [6] -18.4%

C1CSCC2(COC2)CS1
inactive: [1] 13% | [2] 13.6% | [3] -9.65% | [4] 5% | [5] -1.55% | [6] 14.2%

OCCCN=C1CCCCC1
inactive: [1] -3.4% | [2] -10.3% | [3] -35.5% | [4] -54.4% | [5] -11% | [6] -13.3%

O=S(=O)(Oc1ccc(Cl)cc1)c1ccc(Br)cc1
inactive: [1] 10.7% | [2] 32.7% | [3] 47.1% | [4] 8.8% | [5] 39.4% | [6] 25.3%

COc1ccc(C(O)C(O)(c2ccccc2)c2ccc(OC)cc2)cc1 (configuration not stated)
inactive: [1] -6.05% | [2] -4.1% | [3] -6.3% | [4] -19.1% | [5] 19.9% | [6] -11.6%

N#CCCNCCNCCC#N
inactive: [1] -30.8% | [2] -2.25% | [3] -18.1% | [4] -68.2% | [5] -26.1% | [6] -26.4%

O=C(CO)c1ccc(-c2ccccc2)cc1
inactive: [1] -8% | [2] -12.4% | [3] -19.1% | [4] -12.7% | [5] 4.95% | [6] 16.2%

N#Cc1nc(-c2ccccc2C(=O)O)oc1N
inactive: [1] -0.5% | [2] 9.8% | [3] -16.1% | [4] 5.7% | [5] -7.15% | [6] -62%

CC(C)CNN(CC(C)C)C(N)=O
inactive: [1] -32.7% | [2] -25% | [3] -19.8% | [4] -24.7% | [5] -25.6% | [6] -20.1%

O=C(Nc1cc(Cl)c(Cl)cc1Cl)Nc1cc(Cl)ccc1Oc1ccc(Cl)cc1S(=O)(=O)O
active: [1] 98% | [2] 99.3% | [3] 99.2% | [4] 98.5% | [5] 98.8% | [6] 98.7%

CC(=O)Oc1cc2c(cc1OC(C)=O)C1(C)CCC2(C)c2cc(OC(C)=O)c(OC(C)=O)cc21
inactive: [1] 1.6% | [2] 0.2% | [3] 3.6% | [4] 9.55% | [5] -2.7% | [6] 14.3%

CC(=O)CC(C)(C)N
inactive: [1] -0.1% | [2] -9.7% | [3] -1.4% | [4] -6.05% | [5] 3.1% | [6] -2.1%

O=C(CC(C(=O)c1ccsc1)c1cccs1)c1cccs1 (configuration not stated)
inactive: [1] 50.9% | [2] 14.2% | [3] 57.3% | [4] 36.4% | [5] 59.6% | [6] 33.8%

Cc1ccc(N=Cc2cc(Br)ccc2O)cc1Cl
active: [1] 98.6% | [2] 99% | [3] 99.1% | [4] 95% | [5] 98.7% | [6] 96.8%

NC(=O)Cc1csc(Br)n1
inactive: [1] 12.9% | [2] 0.8% | [3] -6.2% | [4] -32.2% | [5] 15.4% | [6] 7.9%

NCC(=O)NC1CCCCC1
inactive: [1] 30.6% | [2] 1.85% | [3] -8.45% | [4] 25.4% | [5] -3.65% | [6] 5.3%

Cc1ccc(S(=O)OC2C3CC4CC(C3)CC2C4)cc1 (configuration not stated)
inactive: [1] 6.65% | [2] 10.3% | [3] 0.2% | [4] 30.8% | [5] 1.25% | [6] 0.75%
